In PubChem BioAssay AID1159580 (chemical genetic matrix, 2015):
Among all 5,500 compounds or so, about 2,000 (36%) were called active. Roughly 18% stayed inconclusive and do not appear here. No stated cut-off is given here; in the data, active means normalized growth mostly below about 0.91 (no sharp cut-off); inconclusive means no clear call, values can overlap the other calls; inactive means mostly above about 0.92. The list shows a part of the results.

Test: chemical genetic growth profiling, strain panel (AID 1159580);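 further: tested at 20 µM; growth read once vehicle control cultures reached saturation at 30 °C; 1 = growth at the plate median or of vehicle wells; lower values mean less growth of the strain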
Details: S. cerevisiae deletion strains, growth OD

Measured: normalized growth

C=CCCCCCCCCCCCC(O)CC(O)CO (centres undefined) (tested in a mixture with another compound)
inactive: locus YKL068W, hits give low values 1 | locus YOL012C, strain htz1 1.15
active: locus YBR021W, strain FUR4, hits give low values 0.426 | locus YBR229C, strain ROT2, hits give low values 0.531 | locus YCL029C, strain bik1, hits give low values 0.253 | locus YDL035C, strain GPR1, hits give low values 0.359 | locus YDL074C, strain BRE1, hits give low values 0.208 | locus YDL101C, strain DUN1, hits give low values 0.242 | locus YDL185W, strain tfp1, hits give low values 0.611 | locus YDL192W, strain arf1, hits give low values 0.231 | locus YDR101C, strain arx1, hits give low values 0.471 | locus YDR150W, strain NUM1, hits give low values 0.637 | locus YDR162C, strain NBP2, hits give low values 0.281 | locus YDR318W, strain mcm21, hits give low values 0.224 | locus YDR388W, hits give low values 0.496 | locus YDR502C, strain sam2, hits give low values 0.347 | locus YEL061C, strain CIN8, hits give low values 0.177 | locus YER110C, hits give low values 0.27 | locus YER155C, strain BEM2, hits give low values 0.0936 | locus YER167W, strain BCK2, hits give low values 0.276 | locus YGL078C, strain dbp3, hits give low values 0.465 | locus YGL086W, strain mad1, hits give low values 0.145 | locus YGL248W, strain PDE1, hits give low values 0.165 | locus YGR135W, strain pre9, hits give low values 0.335 | locus YGR252W, strain gcn5, hits give low values 0.407 | locus YHR030C, strain SLT2, hits give low values 0.21 | locus YHR079C, strain IRE1 (second series), hits give low values 0.253 | locus YHR094C, strain hxt1, hits give low values 0.198 | locus YHR129C, strain ARP1, hits give low values 0.248 | locus YHR200W, strain rpn10, hits give low values 0.328 | locus YIL066C, strain RNR3, hits give low values 0.217 | locus YIL073C, strain SPO22, hits give low values 0.544 | locus YIL125W, strain kgd1, hits give low values 0.288 | locus YIR030C, strain dcg1, hits give low values 0.341 | locus YJL095W, strain BCK1, hits give low values 0.139 | locus YJL134W, strain LCB3, hits give low values 0.273 | locus YJL168C, strain set2, hits give low values 0.521 | locus YJL187C, strain SWE1 (second series), hits give low values 0.386 | locus YKL009W, strain mrt4, hits give low values 0.274 | locus YKL085W, strain MDH1 (second series), hits give low values 0.343 | locus YKL085W, strain MDH1, hits give low values 0.343 | locus YKR001C, strain vps1, hits give low values 0.123 | locus YLR039C, strain RIC1, hits give low values 0.46 | locus YLR058C, strain SHM2, hits give low values 0.301 | locus YLR102C, strain apc9, hits give low values 0.225 | locus YLR262C, strain YPT6, hits give low values 0.355 | locus YLR268W, strain sec22, hits give low values 0.308 | locus YLR330W, strain CHS5, hits give low values 0.097 | locus YLR371W, strain rom2, hits give low values 0.204 | locus YLR418C, strain cdc73, hits give low values 0.186 | locus YML016C, strain PPZ1, hits give low values 0.218 | locus YML032C, strain rad52, hits give low values 0.201 | locus YML124C, strain tub3, hits give low values 0.503 | locus YMR078C, strain ctf18, hits give low values 0.125 | locus YMR223W, strain ubp8, hits give low values 0.159 | locus YMR263W, strain SAP30, hits give low values 0.32 | locus YMR307W, strain GAS1, hits give low values 0.241 | locus YNL067W, strain RPL9B, hits give low values 0.56 | locus YNL153C, strain GIM3, hits give low values 0.365 | locus YNL233W, strain BNI4, hits give low values 0.141 | locus YNL250W, strain rad50, hits give low values 0.734 | locus YNL271C, strain bni1, hits give low values 0.526 | locus YNL298W, strain CLA4, hits give low values 0.384 | locus YNL307C, strain MCK1, hits give low values 0.0684 | locus YNR052C, strain pop2, hits give low values 0.426 | locus YOL006C, strain TOP1, hits give low values 0.149 | locus YOL147C, strain pex11, hits give low values 0.104 | locus YOR061W, strain CKA2, hits give low values 0.0632 | locus YOR069W, strain VPS5, hits give low values 0.559 | locus YOR136W, strain idh2, hits give low values 0.136 | locus YOR144C, strain elg1, hits give low values 0.236 | locus YOR184W, strain ser1, hits give low values 0.129 | locus YOR316C, strain cot1, hits give low values 0.354 | locus YPL241C, strain CIN2, hits give low values 0.114 | locus YPR119W, strain clb2, hits give low values 0.148 | locus YPR141C, strain kar3, hits give low values 0.824 | locus YPR163C, strain tif3, hits give low values 0.205 | locus YPR167C, strain met16, hits give low values 0.203 | strain wtn01, hits give low values 0.337
